# Compound activity as filed in PubChem.
# Shiga toxin inh – Shiga toxin inhibition; Vero cells, Shiga toxin protein synthesis inhibition reporter; inhibition, % at 38.7 µM; 9.2% of 290,000 active; in the data active = inhibition mostly above about 28%, no sharp cut-off; inactive = mostly below about 43%
# Cycloheximide cs – counter-screen for Shiga toxin inhibitors: cycloheximide protein synthesis inhibition | 12% of 300,000 active | cell reporter, cycloheximide protein synthesis inhibition counterscreen | max response, %; in the data active = max response mostly above about 13%, no sharp cut-off; inactive = mostly below about 14%; also: read at 38.3 µM for the half of the compounds with a filed dose
# Pf growth 96h – P. falciparum growth inhibition at 96 hour, primary screen for plastid delayed-death inhibitors. 6.9% of 320,000 active. Potency, µM (titrated, usually from 28.7 µM), hits mostly inhibitors. P. falciparum luciferase reporter growth, 96 h
#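 Cell-based qHTS: luciferase-tagged P. falciparum in erythrocytes (2% hematocrit, 0.05% parasitemia final) incubated with compounds for 96 hours, 37 C, 5% CO2; luciferase detection reagent then added and luminescence measured.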
# Pf growth 48h – inhibits P. falciparum growth in the first generation, 48 h; P. falciparum luciferase growth in erythrocytes, 48 h; AID 504832; 5.9% of 310,000 active; Potency, µM (highest dose often 28.7 µM), usual class: inhibitors
#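 Erythrocytes infected with P. falciparum carrying an integrated firefly luciferase reporter (2% hematocrit, 0.1% parasitemia final) were exposed to compounds in RPMI 1640 with 0.5% Albumax at 37 C, 5% CO2. Growth inhibition was scored as reduced luminescence.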
# Numbers stand for hits; . = inactive; ? = inconclusive; / = no result given; + = active, no number; [ ] = another dose, or the depositor's remark. Most compounds without a hit are left out; they make up all but 21% or so of the library. Unless noted, calls follow the shape of the dose curve; as a rule, active = well fitted inhibition curve with a large enough effect; inconclusive = small, poorly fitted or top-dose-only effect, or another doubt; inactive = no such curve, though single readings can be large or run the other way.
SMILES,Shiga toxin inh,Cycloheximide cs,Pf growth 96h,Pf growth 48h
Cc1nc2c3ccccc3nc(NNC(=O)CCC(=O)N3CCCC(C)C3)n2n1 (stereo not drawn),.,.,9.3µM,.
COc1ccc(N=C(N)SCc2ccccn2)cc1,46,31,?,.
Cc1c(C(=O)NCc2ccco2)sc2nc(-c3ccccc3)cn12,66,54,?,?
O=NN(CCCl)C(=O)NC1CCCCC1,/,/,.,.
COC(=O)C1=C(C(=O)OC)[C@@H]2N(C)c3ccc(OC)cc3[C@@]23C[C@@H](C(=O)OC)N(C(=O)c2cccs2)C3=N1,.,.,.,.
O=C(Nn1c(COc2ccccc2)nc2ccccc2c1=O)C(Cl)(Cl)Cl,.,.,.,.
COc1ccc(CNC(=S)NCc2ccc(Cl)cc2)cc1OC,.,.,.,.
COc1ccc(C2c3c(-c4ccccc4O)n[nH]c3C(=O)N2Cc2ccco2)cc1OC (stereo not drawn),.,.,.,.
COc1ccc(C2=NN(C(=O)c3cccc([N+](=O)[O-])c3)C(c3cccc([N+](=O)[O-])c3)C2)cc1 (stereo not drawn),.,.,?,?
O=C1c2[nH]nc(-c3ccccc3O)c2C(c2cccc(Cl)c2)N1Cc1ccco1 (stereo not drawn),.,.,/,8.3µM
CC(C)N(CCCNC(=O)c1ccc(CS(=O)(=O)c2c(Cl)cccc2Cl)o1)Cc1ccccc1,.,.,.,?
Cn1c(SCC2CCCCC2)nnc1-c1ccncc1,.,16,?,.
CC1Cc2ccccc2N1C(=O)CN(C)CC(=O)Nc1cccc(F)c1 (stereo not drawn),/,/,.,?
COc1ccc(/C=N/NC(=O)CCSc2nc3ccccc3s2)cc1OC,.,.,?,.
CC(C)(C)c1ccc(OCc2ccc(C(=O)N3CCOCC3)o2)cc1,114.9,53.6,.,?
CN(CC(=O)Nc1ccc(F)cc1)C(=O)c1cccc(S(=O)(=O)N2CCN(c3ccc(F)cc3)CC2)c1,/,/,?,11.7µM
Cc1n[nH]c(C)c1CCCCOc1ccccc1[N+](=O)[O-],.,.,?,.
Cc1cc(C)c2sc(NC(=O)C3=COCCO3)nc2c1,120,60,.,.
CCc1nnc(NC(=O)C2Cc3ccccc3CN2S(=O)(=O)CC)s1 (stereo not drawn),.,.,.,.
CCc1ccc(OC)c(S(=O)(=O)NCc2cccs2)c1,/,/,.,?
O=C(NCc1ccccc1)c1nncc(-c2ccccc2)n1,/,/,?,.
C1=C2C[N+]3(CCCC3)CC2Cc2ccc3ccccc3c21 (stereo not drawn),.,.,0.74µM,/
O=C(NC(Cc1ccccc1)C(=O)O)/C(=C\c1ccco1)NC(=O)c1ccco1 (stereo not drawn),.,19,.,.
O=C(COc1ccccc1)Nc1cccc2nsnc12,.,66,.,.
CCOC(=O)c1sc(-c2ccc(OC)cc2)cc1N,132,44,.[5.75 µM],.
SMILES,Shiga toxin inh,Cycloheximide cs,Pf growth 96h,Pf growth 48h
CCC(=O)Nc1ccc(NC(=O)Cc2ccccc2)cn1,.,.,/,.
Cc1cc(N2CCN(C(=O)c3ccco3)CC2)n2ncc(-c3ccccc3)c2n1,64,31,.,?
COc1ccc(C2/C(=C(\O)c3ccc4c(c3)OCCO4)C(=O)C(=O)N2Cc2cccnc2)cc1OC (stereo not drawn),.,.,?,?
O=C(CC1C(=O)NCCN1CCCc1ccccc1)NCCc1ccccc1Cl (stereo not drawn),.,.,?,13.1µM
Cc1ccc(CN2CCN(/N=C/c3cc(Br)ccc3O)CC2)cc1,.,.,.,.
Cc1cc2c(cc1S(=O)(=O)CCC(=O)Nc1cccc(C(F)(F)F)c1)OCC(=O)N2,.,.,?,.
CCS/C(N)=N/N=C/c1cc(C)ccc1O,.,53,/,.
COc1ccc(CCN2CC(C(=O)NCc3nc4ccccc4n3C)CCC2=O)cc1 (stereo not drawn),.,.,?,?
Cc1ccc(C(=O)CSc2nnc(COc3ccc(C#N)cc3)n2-c2ccccc2)cc1,.,.,?,.
COc1ccc(C(=O)CNc2ccc3ccccc3c2)cc1,79,31,.,.
Cc1nc2cc(-c3cccc(F)c3)nn2c(N2CCN(C(=O)c3ccco3)CC2)c1C,94,61,?,/
COc1cc(C)c(NC(=O)COc2cccc3c2OC(C)(C)C3)cc1OC,/,/,?,.
CCCN1C[C@H](CSC)C[C@@H]2c3cccc4[nH]cc(c34)C[C@H]21,.,.,10.4µM,?
O=C(NCC(c1cccs1)N1CCOCC1)c1ccc(Cl)c([N+](=O)[O-])c1 (stereo not drawn),.,.,.,.
O=C(CCc1nc2sc3c(c2c(=O)[nH]1)CCCC3)N1CCN(c2ccccc2)CC1,/,/,.,.
Cc1ccc(F)cc1NC(=O)COC(=O)COc1ccc(C#N)cc1,/,/,.,.
CCCCCn1nc(C(=O)OCC(=O)c2c(N)n(C)c(=O)n(C)c2=O)c2ccccc2c1=O,.,.,.,.
Cc1ccc(-c2cnc3ccccc3n2)cc1C,63.3,28.4,?,.
CC(C)[C@@H](C(=O)N1CCNCC1)n1cc(CCO)nn1,.,.,.,.
CCC(=O)Nc1ccc(NC(=O)c2ccccc2Cl)nc1,.,21.3,?,.
CCOC(=O)C1CCCN(C(=S)NC(=O)c2cc(Br)ccc2Cl)C1 (stereo not drawn),/,/,.,.
Cc1c(-c2ccccc2)sc(N)c1C(=O)N1CCOCC1,.,.,.,13µM
O=C1c2[nH]nc(-c3ccccc3O)c2C(c2ccc(F)cc2)N1Cc1ccco1 (stereo not drawn),.,.,/,?
CCc1noc(C)c1C(=O)N1CCN(S(=O)(=O)c2ccc(Cl)s2)CC1,/,/,.,?
O=C(Nc1ccc2nccnc2c1)c1cnccn1,47,19,?,/
SMILES,Shiga toxin inh,Cycloheximide cs,Pf growth 96h,Pf growth 48h
O=C(Nc1ccc2ccccc2c1)c1cccnc1,+,47,?,.
Clc1ccccc1C1Nc2cccc3cccc(c23)N1,.,.,.,?
CCOc1cc(/C=N/Nc2ncnc(Cl)c2N)ccc1O,57,35,.,.
Cc1cc([N+](=O)[O-])ccc1NC(=O)CSc1nnc(C)n1C,.,.,?,.
O=C1N=C(N2CCN(c3ccccc3)CC2)SC1Cc1ccccc1 (stereo not drawn),.,14,?,.
C=CCc1c(C)nc2c(-c3ccccc3)cnn2c1N1CCOCC1,84,58,.,.
COc1cccc(OC)c1C(=O)Nc1ccc2c(c1)Cc1ccccc1-2,.,.,.,.
CCOc1ccc2oc(C(=O)OCC(=O)NC3CCCCC3)c(C)c2c1,/,/,.,.
COc1ccc(NC(=O)C(Sc2ccccc2)c2ccccc2)c(OC)c1 (stereo not drawn),.,.,2.6µM,.
CCCCN(C)CCNC(=O)C(NC(=O)C1CCC(C)CC1)C(C)C (stereo not drawn),.,.,.,.
NNC(=S)Nc1ccc(S(=O)(=O)N2CCCCC2)cc1,.,.,?,?
Cc1cc(C)c(-c2csc(NC(=O)C3=COCCO3)n2)c(C)c1,/,/,?,9.3µM
